Whole data set: some 1,900 compounds, median “excess over highest single agent (ExcessHSA) synergy score, 6x6 matrix” near -83, cut for the lowest 2% near -370. This is one part of a sample in which the lowest values are shown more often than they occur.
These compounds were tested on NCI-H446 (assay: excess over highest single agent (ExcessHSA) synergy score, 6x6 matrix; higher = less synergy (more negative = stronger synergy)). Conditions: 72 h; CellTiter-Glo viability.

Going from `CCn1c(C(=O)N(C2CC2)C2CC2)cc2c3c(ncn3C)c(Nc3cc(C)n(C)n3)nc21` + Cc1sc2c(c1C)C(c1ccc(Cl)cc1)=N[C@@H](CC(=O)OC(C)(C)C)c1nnc(C)n1-2 [NCGC00250412-19] to `CCS(=O)(=O)c1cccc(-c2cc(C(=O)NC3CCN(C)CC3)c(C)c3[nH]c4ncc(C)cc4c23)c1` + Cc1sc2c(c1C)C(c1ccc(Cl)cc1)=N[C@@H](CC(=O)OC(C)(C)C)c1nnc(C)n1-2 [NCGC00250412-19], the “excess over highest single agent” value falls from 76.1 to -197.

First: N#C/C(=C(/N)Sc1ccc(N)cc1)c1ccccc1C(F)(F)F + Cc1sc2c(c1C)C(c1ccc(Cl)cc1)=N[C@@H](CC(=O)OC(C)(C)C)c1nnc(C)n1-2 [NCGC00250412-19]
Second: C#CCN(C)CC1=Cc2ccccc2Oc2ccccc21 + Cc1sc2c(c1C)C(c1ccc(Cl)cc1)=N[C@@H](CC(=O)OC(C)(C)C)c1nnc(C)n1-2 [NCGC00250412-19]
The “excess over highest single agent” value of the first is higher: -146 for the first, -204 for the second.

First: CCc1ccc(C(=O)Nc2cc(CN3CCN(C)CC3)cc(C(F)(F)F)c2)cc1C#Cc1cnc2ccnn2c1 + Cc1sc2c(c1C)C(c1ccc(Cl)cc1)=N[C@@H](CC(=O)OC(C)(C)C)c1nnc(C)n1-2 [NCGC00250412-19]
Second: Cc1ccc(NC(=O)c2ccc(CN3CCN(C)CC3)cc2)cc1Nc1nccc(-c2cccnc2)n1 + Cc1sc2c(c1C)C(c1ccc(Cl)cc1)=N[C@@H](CC(=O)OC(C)(C)C)c1nnc(C)n1-2 [NCGC00250412-19]
The “excess over highest single agent” value of the first is higher: -7.02 for the first, -176 for the second.

Going from `O=C(NCc1ccccc1)[C@H](Cc1ccccc1)NC(=O)[C@H]1O[C@@H]1C(=O)NCCc1ccc(O)cc1` + Cc1sc2c(c1C)C(c1ccc(Cl)cc1)=N[C@@H](CC(=O)OC(C)(C)C)c1nnc(C)n1-2 [NCGC00250412-19] to `CCN1CCN(C(=O)Cc2ccc(Nc3ncc(F)c(Nc4ccc(C(=O)Nc5ccccc5Cl)cc4)n3)cc2)CC1` + Cc1sc2c(c1C)C(c1ccc(Cl)cc1)=N[C@@H](CC(=O)OC(C)(C)C)c1nnc(C)n1-2 [NCGC00250412-19], the “excess over highest single agent” value falls from -10.6 to -388.

First: O=C(O)c1ccc(Nc2ncc3c(n2)-c2ccc(Cl)cc2C(c2c(F)cccc2F)=NC3)cc1 + Cc1sc2c(c1C)C(c1ccc(Cl)cc1)=N[C@@H](CC(=O)OC(C)(C)C)c1nnc(C)n1-2 [NCGC00250412-19]
Second: Cc1ccc(C(=O)Nc2cccc(C(F)(F)F)c2)cc1-c1ccc2nc(NCCN3CCOCC3)ncc2c1 + Cc1sc2c(c1C)C(c1ccc(Cl)cc1)=N[C@@H](CC(=O)OC(C)(C)C)c1nnc(C)n1-2 [NCGC00250412-19]
The “excess over highest single agent” value of the first is lower: -157 for the first, -140 for the second.

First: OC[C@@H](O)[C@@H](O)[C@@H](O)CO + Cc1sc2c(c1C)C(c1ccc(Cl)cc1)=N[C@@H](CC(=O)OC(C)(C)C)c1nnc(C)n1-2 [NCGC00250412-19]
Second: OC[C@H]1OC(O)C[C@@H](O)[C@@H]1O (stereo partly drawn) + Cc1sc2c(c1C)C(c1ccc(Cl)cc1)=N[C@@H](CC(=O)OC(C)(C)C)c1nnc(C)n1-2 [NCGC00250412-19]
The “excess over highest single agent” value of the first is higher: -189 for the first, -201 for the second.

First: Cc1cc(Nc2nc(N[C@@H](C)c3ccc(F)cc3)c(C#N)cc2F)n[nH]1 + Cc1sc2c(c1C)C(c1ccc(Cl)cc1)=N[C@@H](CC(=O)OC(C)(C)C)c1nnc(C)n1-2 [NCGC00250412-19]
Second: CC(C)Oc1cc(Nc2nc(N[C@@H](C)c3ccc(F)cn3)ncc2Cl)n[nH]1 + Cc1sc2c(c1C)C(c1ccc(Cl)cc1)=N[C@@H](CC(=O)OC(C)(C)C)c1nnc(C)n1-2 [NCGC00250412-19]
The “excess over highest single agent” value of the first is higher: -209 for the first, -396 for the second.

Compared with `Cc1cc(Nc2nc(N[C@@H](C)c3ncc(F)cn3)ncc2Cl)[nH]n1` + Cc1sc2c(c1C)C(c1ccc(Cl)cc1)=N[C@@H](CC(=O)OC(C)(C)C)c1nnc(C)n1-2 [NCGC00250412-19], `CNC(=O)c1ccc(-c2cnc3ncc(Cc4ccc5ncccc5c4)n3n2)cc1F` + Cc1sc2c(c1C)C(c1ccc(Cl)cc1)=N[C@@H](CC(=O)OC(C)(C)C)c1nnc(C)n1-2 [NCGC00250412-19] is higher in “excess over highest single agent” value: -46 for the first, 48.7 for the second.

Compared with `CCOC(=O)C1=C(O)C(=O)N(Cc2ccccc2)C1` + Cc1sc2c(c1C)C(c1ccc(Cl)cc1)=N[C@@H](CC(=O)OC(C)(C)C)c1nnc(C)n1-2 [NCGC00250412-19], `O=C(O)C(=O)Nc1cccc(-c2nnn[nH]2)c1` + Cc1sc2c(c1C)C(c1ccc(Cl)cc1)=N[C@@H](CC(=O)OC(C)(C)C)c1nnc(C)n1-2 [NCGC00250412-19] is higher in “excess over highest single agent” value: -90.7 for the first, 42.8 for the second.

First: Cc1ccccn1.N.[Cl-].[Cl-].[Pt+2] + Cc1sc2c(c1C)C(c1ccc(Cl)cc1)=N[C@@H](CC(=O)OC(C)(C)C)c1nnc(C)n1-2 [NCGC00250412-19]
Second: Oc1cccc(-c2nc(N3CCOCC3)c3oc4ncccc4c3n2)c1 + Cc1sc2c(c1C)C(c1ccc(Cl)cc1)=N[C@@H](CC(=O)OC(C)(C)C)c1nnc(C)n1-2 [NCGC00250412-19]
The “excess over highest single agent” value of the first is higher: 123 for the first, -410 for the second.

Going from `N#Cc1c(N(CC(=O)O)CC(=O)O)sc(C(=O)O)c1CC(=O)O` + Cc1sc2c(c1C)C(c1ccc(Cl)cc1)=N[C@@H](CC(=O)OC(C)(C)C)c1nnc(C)n1-2 [NCGC00250412-19] to `O=C(O)c1nc(=O)[nH]c(=O)[nH]1` + Cc1sc2c(c1C)C(c1ccc(Cl)cc1)=N[C@@H](CC(=O)OC(C)(C)C)c1nnc(C)n1-2 [NCGC00250412-19], the “excess over highest single agent” value falls from -47.5 to -48.1.

First: C=CCON=C(C[C@H]1O[C@@H]2O[C@]3(C)CC[C@@H]4[C@H](C)CC[C@@H]([C@H]1C)[C@@]24OO3)[C@H]1O[C@@H]2O[C@]3(C)CC[C@H]4[C@H](C)CC[C@@H]([C@@H]1C)[C@@]24OO3 + Cc1sc2c(c1C)C(c1ccc(Cl)cc1)=N[C@@H](CC(=O)OC(C)(C)C)c1nnc(C)n1-2 [NCGC00250412-19]
Second: C[C@@H]1[C@@H](C(=O)C[C@H]2O[C@@H]3O[C@]4(C)CC[C@@H]5[C@H](C)CC[C@@H]([C@H]2C)[C@@]35OO4)O[C@@H]2O[C@]3(C)CC[C@H]4[C@H](C)CC[C@@H]1[C@@]24OO3 + Cc1sc2c(c1C)C(c1ccc(Cl)cc1)=N[C@@H](CC(=O)OC(C)(C)C)c1nnc(C)n1-2 [NCGC00250412-19]
The “excess over highest single agent” value of the first is lower: -427 for the first, -355 for the second.

Going from `C[C@H]1[C@@H](O)O[C@@H]2O[C@@]3(C)CC[C@H]4[C@H](C)CC[C@@H]1[C@@]24OO3` + Cc1sc2c(c1C)C(c1ccc(Cl)cc1)=N[C@@H](CC(=O)OC(C)(C)C)c1nnc(C)n1-2 [NCGC00250412-19] to `CCn1c(-c2nonc2N)nc2cncc(CNC3CCNCC3)c21` + Cc1sc2c(c1C)C(c1ccc(Cl)cc1)=N[C@@H](CC(=O)OC(C)(C)C)c1nnc(C)n1-2 [NCGC00250412-19], the “excess over highest single agent” value rises from -199 to 51.1.

Going from `Cn1cnc(=N)c2[nH]cnc21` + Cc1sc2c(c1C)C(c1ccc(Cl)cc1)=N[C@@H](CC(=O)OC(C)(C)C)c1nnc(C)n1-2 [NCGC00250412-19] to `Cc1cnc(CNC(=O)c2c(=O)c3ccc(N4CCCN(C)CC4)nc3n3c2sc2ccccc23)cn1` + Cc1sc2c(c1C)C(c1ccc(Cl)cc1)=N[C@@H](CC(=O)OC(C)(C)C)c1nnc(C)n1-2 [NCGC00250412-19], the “excess over highest single agent” value falls from -164 to -259.

Going from `CN1c2cc(O)c(N=NC(N)=O)cc2CC1S(=O)(=O)O` (stereo not drawn) + Cc1sc2c(c1C)C(c1ccc(Cl)cc1)=N[C@@H](CC(=O)OC(C)(C)C)c1nnc(C)n1-2 [NCGC00250412-19] to `CNC(=O)N1N=C(c2ccc(N)cc2)c2cc3c(cc2CC1C)OCO3` (stereo not drawn) + Cc1sc2c(c1C)C(c1ccc(Cl)cc1)=N[C@@H](CC(=O)OC(C)(C)C)c1nnc(C)n1-2 [NCGC00250412-19], the “excess over highest single agent” value rises from -280 to -19.1.

First: Cc1cn2cc(C(=O)N(C)CCO)cc(N[C@@H]3CCOc4cccc(C)c43)c2n1 + Cc1sc2c(c1C)C(c1ccc(Cl)cc1)=N[C@@H](CC(=O)OC(C)(C)C)c1nnc(C)n1-2 [NCGC00250412-19]
Second: Nc1ccc(C(=O)Nc2cccc(-c3nc(N4CCOCC4)c4oc5ncccc5c4n3)c2)cn1 + Cc1sc2c(c1C)C(c1ccc(Cl)cc1)=N[C@@H](CC(=O)OC(C)(C)C)c1nnc(C)n1-2 [NCGC00250412-19]
The “excess over highest single agent” value of the first is lower: 64.1 for the first, 98.4 for the second.

Going from `O=C(CCCCCCC(=O)Nc1cccnc1)NO` + Cc1sc2c(c1C)C(c1ccc(Cl)cc1)=N[C@@H](CC(=O)OC(C)(C)C)c1nnc(C)n1-2 [NCGC00250412-19] to `O=C(O)[C@]1(Cc2cccc(Nc3nccs3)n2)CC[C@@H](Oc2cccc(Cl)c2F)CC1` + Cc1sc2c(c1C)C(c1ccc(Cl)cc1)=N[C@@H](CC(=O)OC(C)(C)C)c1nnc(C)n1-2 [NCGC00250412-19], the “excess over highest single agent” value rises from -276 to -273.

First: c1cncc(CN2CCC(n3ncc4c(N5CCOCC5)nc(-c5ccc6[nH]ccc6c5)nc43)CC2)c1 + Cc1sc2c(c1C)C(c1ccc(Cl)cc1)=N[C@@H](CC(=O)OC(C)(C)C)c1nnc(C)n1-2 [NCGC00250412-19]
Second: Nc1ncnc2c1c(-c1cccc(OCc3ccccc3)c1)cn2C1CC(CN2CCC2)C1 (stereo not drawn) + Cc1sc2c(c1C)C(c1ccc(Cl)cc1)=N[C@@H](CC(=O)OC(C)(C)C)c1nnc(C)n1-2 [NCGC00250412-19]
The “excess over highest single agent” value of the first is lower: -140 for the first, -56.6 for the second.

Going from `COc1ncc(-c2ccc3nccc(-c4ccnnc4)c3c2)cc1NS(=O)(=O)c1ccc(F)cc1F` + Cc1sc2c(c1C)C(c1ccc(Cl)cc1)=N[C@@H](CC(=O)OC(C)(C)C)c1nnc(C)n1-2 [NCGC00250412-19] to `Cc1ccccc1-n1c(Cn2nc(-c3cccc(O)c3)c3c(N)ncnc32)nc2cccc(C)c2c1=O` + Cc1sc2c(c1C)C(c1ccc(Cl)cc1)=N[C@@H](CC(=O)OC(C)(C)C)c1nnc(C)n1-2 [NCGC00250412-19], the “excess over highest single agent” value rises from -259 to -224.
